# In the library only some 1.3% were active in any assay of this set; here they are far more common.
# HTR5A ag ctr: counter-screen for OPRM1-OPRD1 agonists: human HTR5A agonism; actives 0.61% (n = 340,000); HTR5A agonist assay, luminescence, cell-based; AID 504692; P47898; activation, % at 9.3 µM; in the data active = activation mostly above about 9.5%, no sharp cut-off; inactive = mostly below about 7.6%;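 also: 0% = cells with vehicle only and 100% = reference agonist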
# Target sequence (P47898 whole entry, looked up): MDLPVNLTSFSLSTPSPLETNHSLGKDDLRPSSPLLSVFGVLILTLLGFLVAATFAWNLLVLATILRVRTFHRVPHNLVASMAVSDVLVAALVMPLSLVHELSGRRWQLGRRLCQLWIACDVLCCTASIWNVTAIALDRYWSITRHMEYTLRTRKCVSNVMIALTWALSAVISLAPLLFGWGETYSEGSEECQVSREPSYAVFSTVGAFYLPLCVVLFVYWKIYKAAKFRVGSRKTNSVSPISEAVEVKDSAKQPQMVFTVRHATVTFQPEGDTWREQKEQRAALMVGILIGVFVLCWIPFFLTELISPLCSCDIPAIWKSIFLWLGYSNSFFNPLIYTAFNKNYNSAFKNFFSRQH
# MOR-DOR ag: agonists of human mu-delta opioid receptor heterodimerization | cells, OPRM1-OPRD1 heterodimerization, luminescence | activation, % at 9.3 µM | actives 0.3% (n = 340,000); in the data active = activation above about 18%;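 also: 0% = vehicle-treated cells and 100% = reference agonist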
# CR mimetic SO: yeast age-related superoxide inhibition as caloric restriction mimetic; S. cerevisiae aged cells, superoxide DHE fluorescence; active compounds read low; superoxide response (% of plate mean), % at 10 µM; actives 0.18% (n = 330,000);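 active = superoxide response under a set limit, about three screen SD below normal, cut at about 65% in these data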;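 also: yeast aged for seven days with compound at 30 °C before DHE staining; 100% = average MFI of all compound-treated wells on the plate with controls excluded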
# PvdQ inh: P. aeruginosa PvdQ acylase inhibition. actives 0.063% (n = 340,000). purified PvdQ acylase, fluorescence plate reader. inhibition, % at 10 µM; in the data active = inhibition above about 30%, passing the limit was not always enough;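 also: 0% = vehicle neutral wells and 100% = reference inhibitor wells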
# MOR-DOR inv ag-1: mu-delta opioid heterodimer inverse agonism; P35372+P41143; cell-based MOR-DOR heterodimer luminescence; inhibition, % at 9.3 µM; actives 0.21% (n = 340,000); in the data active = inhibition above about 22%, passing the limit was not always enough;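 also: 0% = cells with DMSO and 100% = wells without cells with DMSO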
# HTR5A inv ctr: inverse agonist of human HTR5A in OPRM1-OPRD1 counter-screen; AID 504634; actives 0.083% (n = 340,000); HTR5A cell line, luminescence, inverse agonism; P47898; inhibition, % at 9.3 µM; in the data active = inhibition mostly above about 23%, no sharp cut-off; inactive = mostly below about 18%;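 also: 0% = cells with DMSO and 100% = no-cell wells with DMSO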
# MOR-DOR ag conf: OPRM1-OPRD1 heterodimer agonism, confirmation. cells, MOR-DOR heterodimerization, luminescence complementation. shares compounds with MOR-DOR ag. activation, % at 9.3 µM. actives 45% (n = 830); in the data active = activation above about 18%;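 also: 0% = vehicle-treated cells and 100% = reference agonist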
# HTR5A ag ctr2: HTR5A agonism, opioid heterodimer counter-screen | shares compounds with MOR-DOR ag | HTR5A agonist counterscreen, cell luminescence | activation, % at 9.3 µM | actives 8% (n = 830) | AID 504905; in the data active = activation above about 17%;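 also: 0% = vehicle-treated cells and 100% = reference agonist response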
# OPRM1-D1 inv cf: confirmation of human OPRM1-OPRD1 heterodimerization inverse agonists; shares compounds with MOR-DOR inv ag-1; cells expressing OPRM1/OPRD1 heterodimer, luminescence; inhibition, % at 9.3 µM; actives 20% (n = 580); AID 504900; in the data active = inhibition above about 32%;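 also: 0% = cells with DMSO and 100% = wells lacking cells with DMSO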
# HTR5A inv count: counter-screen for OPRM1-OPRD1 inverse agonists: human HTR5A inverse agonism; inhibition, % at 9.3 µM; 580 tested, under 10 active; shares compounds with MOR-DOR inv ag-1; HTR5A-expressing cells, luminescence;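 also: 0% = cells with DMSO and 100% = no-cell wells with DMSO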
# MOR-DOR inv ag-2: counter-screen for HTR5A inverse agonists: OPRM1-OPRD1 heterodimerization inverse agonism; shares compounds with HTR5A inv ctr; U2OS counter-screen cells, complementation luminescence; inhibition, % at 9.3 µM; 190 tested, under 10 active; AID 504912;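 also: 0% = cells with DMSO and 100% = wells without cells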
# HTR5A inv conf: HTR5A (human) inverse agonism, confirmation | AID 504916 | inhibition, % at 9.3 µM | shares compounds with HTR5A inv ctr | HTR5A-expressing cells, luminescence | 190 tested, under 10 active;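 also: 0% = cells with DMSO and 100% = no cells with DMSO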
# Starred values were filed as active, the others as inactive; · = no result given. Unless noted, no rule for the calls is given here.
SMILES,HTR5A ag ctr,MOR-DOR ag,CR mimetic SO,PvdQ inh,MOR-DOR inv ag-1,HTR5A inv ctr,OPRM1-D1 inv cf,HTR5A inv count,others
CCNC(=S)NNC(=O)CSc1nc2ccccc2n1C,-2.7,-7.7,87.1,-11.8,38.3*,7.0,-15.3,16.7,
O=C(Nc1ccc(Cl)c(Cl)c1)N(CCCN1CCOCC1)Cc1cccnc1,7.1,-1.2,97.7,-10.3,6.4,-16.1,·,·,
CSc1nnc2c(n1)OC1(Nc3ccccc3-2)C(=O)Nc2ccccc21 (stereo unspecified),-4.8,-10.6,143.7,0.3,53.0*,-0.9,-20.8,-6.1,
COc1cc(C=NNc2nc3c([nH]2)c(=O)n(C)c(=O)n3C)ccc1O,-2.4,-7.2,·,-1.1,35.1*,9.5,14.5,-1.0,
COc1ccc(OC)c(N=C2C(=O)Nc3ccccc32)c1,-8.5,-8.3,90.5,-10.5,41.5*,22.1,44.9*,-2.9,
CCSc1ncc(Cl)c(C(=O)Nc2ccc(S(=O)(=O)Nc3ncccn3)cc2)n1,-2.0,-2.9,86.0,-13.1,14.3,-20.2,·,·,
O=C(Nc1nc(-c2ccco2)c(-c2ccco2)s1)C1CCC1,5.9,0.2,98.2,3.5,-1.4,13.8,·,·,
Cc1ccc2[nH]c(O)c(N=Nc3ccccc3C)c2c1,3.1,-5.0,120.5,-6.5,31.7*,1.5,3.8,4.0,
Cc1ccc2c(c1)C(=O)C(=O)N2CC(=O)OC(C)C,-9.2,-9.7,89.8,-27.4,54.5*,23.4,9.8,-0.8,
O=S(=O)(NNc1cccc(Cl)n1)c1ccc(Cl)cc1,-5.6,-19.6,·,8.3,79.7*,14.3,49.8*,6.3,
COc1ccc(N(CC(=O)NC2CCCCC2)C(=O)c2ccc(C)s2)cc1OC,10.2,2.5,97.7,6.5,-15.4,-29.6,·,·,
COc1ccccc1C(=O)COC(=O)CN1C(=O)c2ccccc2C1=O,6.5,-2.6,97.8,-0.6,14.1,-5.5,·,·,
O=C1Nc2ccccc2C1=NN1CCCCCC1,-5.0,-7.4,·,-2.5,38.0*,19.6,26.2,-2.2,
O=C(CSc1nc2c([nH]c3ccccc32)c(=O)n1-c1ccccc1)NCC1CCCO1 (stereo unspecified),-15.1,-9.3,103.7,-3.5,51.4*,28.7,21.9,-8.6,
COc1ccc(NS(=O)(=O)c2cccc(C(=O)NC3CCN(Cc4ccccc4)CC3)c2)cc1,0.7,0.8,103.4,-9.1,-4.3,-6.7,·,·,
CCNC(=S)NNc1nnc(-c2ccccc2)c(-c2ccccc2)n1,1.8,-10.0,93.9,10.4,49.9*,17.4,28.5,7.9,
CC(=O)OCC1(C)CN(c2ccccc2)N(C(=O)c2ccc(F)cc2)C1=O (stereo unspecified),-0.5,-6.1,83.5,-6.7,44.3*,1.2,27.4,-9.4,
CC(C)N1C(=O)C(O)(C2COC(C)(C)CC2=O)c2ccccc21 (stereo unspecified),0.8,-2.1,94.7,-6.5,10.9,-11.5,·,·,
CCC(=O)Nc1ccc(C(=O)COC(=O)c2nc3nccc(C)n3n2)cc1,1.7,-3.8,81.5,-14.8,14.3,-19.8,·,·,
O=S(=O)(Cc1ccccc1)N(O)c1ccccc1,-1.9,-6.6,98.1,-8.5,42.6*,5.5,-11.1,0.4,
CCn1c(Cl)c(C=O)s/c1=N\S(=O)(=O)c1ccccc1,-2.2,-6.3,97.8,7.3,33.5*,6.1,19.7,16.5,
Cn1c(=O)c2c(ncn2CC(COCc2ccc(Cl)cc2)OCc2ccc(Cl)cc2)n(C)c1=O (stereo unspecified),2.1,-0.9,96.5,-13.8,5.0,-5.7,·,·,
C/C(CC(=O)Nc1ccc(N(C)C)cc1)=N\NC(=O)c1cnccn1,1.8,-8.6,98.3,11.9,38.6*,17.7,6.7,-10.7,
Cc1ccc(S(=O)(=O)N(C)C)cc1NC(=S)NC1CCCC(C)C1C (stereo unspecified),2.2,1.9,85.1,-14.4,-10.3,17.4,·,·,
O=C(NCCCCc1ccccc1)Nc1ccc(F)cc1,-1.4,5.2,107.7,-5.9,-21.1,3.5,·,·,
SMILES,HTR5A ag ctr,MOR-DOR ag,CR mimetic SO,PvdQ inh,MOR-DOR inv ag-1,HTR5A inv ctr,OPRM1-D1 inv cf,HTR5A inv count,others
CCN1C(=O)CS/C1=N\S(=O)(=O)c1ccc(Cl)cc1,0.2,-0.9,87.6,8.8,4.6,-0.7,·,·,
CN(C(=O)C1CCC(=O)N(Cc2cccc(F)c2)C1)C1CCCCC1 (stereo unspecified),-0.1,-0.1,98.7,-13.3,0.5,-36.0,·,·,
Cc1cc(C)c(S(=O)(=O)Nc2ccc(O)cc2)cc1C,8.0,-2.5,106.3,-5.5,11.0,-22.0,·,·,
Cc1nn(CCC(=O)NNC(=S)Nc2ccc(F)cc2)c(C)c1Br,-3.0,-7.9,98.7,4.8,43.6*,-26.7,1.8,7.4,
COc1ccc(N2COC3c4cccc5cccc(c45)C32)cc1 (stereo unspecified),-3.6,-9.3,96.8,-13.2,49.8*,9.2,-267.1,-58.0,
O=C(COC(=O)c1ccccc1)c1ccc(S(=O)(=O)N2CCCCC2)cc1,-3.1,-7.0,·,-12.0,45.6*,-9.8,32.4*,1.7,
CCOC(=O)c1ccccc1NC(=O)c1cccs1,-0.8,4.6,84.4,6.7,-23.2,-5.5,·,·,
[O-]/[N+](=C\c1ccccc1)[C@@H]1CCCC[C@@H]1/[N+]([O-])=C/c1ccccc1,4.4,-8.9,111.6,-22.8,37.0*,3.3,18.4,4.4,
COc1ccc(NC(=O)CSc2n[nH]c(-c3ccccn3)n2)cc1,0.7,-2.9,101.9,12.6,15.5,-2.0,·,·,
O=C(COC(=O)c1cccnc1)c1ccc(Cl)c(Cl)c1,-5.8,-9.6,104.7,-10.0,56.9*,7.3,-149.7,-11.3,
CC1CCN(C(=O)CN(Cc2ccc(F)cc2)S(C)(=O)=O)CC1,1.4,-3.9,103.0,-3.9,18.1,-5.2,·,·,
CCN(CC)c1ccc(C(=C2C=CC(=[N+](CC)CC)C=C2)c2ccc(N(CC)CC)cc2)cc1,-19.8,108.1*,·,12.1,-430.7,50.3*,·,·,MOR-DOR ag conf=3.8;HTR5A ag ctr2=32.9*;MOR-DOR inv ag-2=-58.5;HTR5A inv conf=-121.9
CN1C(=O)C(O)(CC(=O)c2ccccc2O)c2cc(Br)ccc21 (stereo unspecified),-0.9,-13.3,101.0,-16.2,67.5*,2.6,-153.0,-33.7,

# Bioassay records (PubChem BioAssay)
